Assay outcomes as filed in PubChem BioAssay.
Rows were chosen to be rich in hits. Some 1.2% of all compounds tested hit in one or more screens of this group.
hERG WT inh = KCNH2 (human, wildtype) channel inhibition. 0.37% of 340,000 active. U2OS, BacMam KCNH2, thallium flux FluxOr; stronger effect = lower value. activity change, % at 1.84 µM. Q12809. AID 720551;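 active = maximum activity change below -70%; inconclusive = maximum activity change between -70% and -50%; inactive = maximum activity change above -50%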
Target sequence (Q12809 whole entry, looked up): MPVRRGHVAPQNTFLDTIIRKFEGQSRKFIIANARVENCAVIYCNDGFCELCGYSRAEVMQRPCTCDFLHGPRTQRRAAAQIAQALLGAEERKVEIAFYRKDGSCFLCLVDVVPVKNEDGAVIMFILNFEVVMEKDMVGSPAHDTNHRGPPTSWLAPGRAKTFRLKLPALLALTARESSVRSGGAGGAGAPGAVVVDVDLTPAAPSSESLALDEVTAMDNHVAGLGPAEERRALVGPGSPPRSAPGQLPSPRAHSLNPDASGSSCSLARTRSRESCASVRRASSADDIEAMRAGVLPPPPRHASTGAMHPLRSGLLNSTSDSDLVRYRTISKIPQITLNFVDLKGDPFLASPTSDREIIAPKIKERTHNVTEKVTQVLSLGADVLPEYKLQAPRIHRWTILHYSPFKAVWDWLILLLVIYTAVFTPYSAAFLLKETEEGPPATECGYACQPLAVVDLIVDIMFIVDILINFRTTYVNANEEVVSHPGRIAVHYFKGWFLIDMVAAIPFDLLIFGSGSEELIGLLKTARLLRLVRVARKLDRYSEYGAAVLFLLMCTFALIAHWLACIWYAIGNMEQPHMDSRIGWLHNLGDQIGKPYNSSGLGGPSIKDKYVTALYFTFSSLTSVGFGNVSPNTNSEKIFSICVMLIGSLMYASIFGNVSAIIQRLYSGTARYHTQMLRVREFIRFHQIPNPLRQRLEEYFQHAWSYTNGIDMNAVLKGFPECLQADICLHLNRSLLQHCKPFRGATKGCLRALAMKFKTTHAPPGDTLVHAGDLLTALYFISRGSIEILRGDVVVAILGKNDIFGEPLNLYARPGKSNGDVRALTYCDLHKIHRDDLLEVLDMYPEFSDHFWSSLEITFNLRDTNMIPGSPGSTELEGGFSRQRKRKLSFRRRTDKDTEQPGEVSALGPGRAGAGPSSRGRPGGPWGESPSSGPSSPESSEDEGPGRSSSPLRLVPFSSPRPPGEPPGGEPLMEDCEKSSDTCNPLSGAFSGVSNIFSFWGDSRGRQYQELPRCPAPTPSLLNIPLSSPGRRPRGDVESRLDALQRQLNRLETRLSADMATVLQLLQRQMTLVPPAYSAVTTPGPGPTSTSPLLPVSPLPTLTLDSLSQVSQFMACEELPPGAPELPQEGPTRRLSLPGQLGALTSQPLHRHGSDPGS
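U2OS cells were transduced with wild-type KCNH2 virus (2.03 x 10^8 / mL) for 4 h at room temperature, then cultured overnight at 37 C. Thallium flux was read with FluxOr dye. Rate constants were normalized to DMSO controls.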
KCNH2 3.1 block = inhibitors of human KCNH2 3.1 potassium channel isoform; U2OS KCNH2 3.1, thallium flux FluxOr; stronger effect = lower value; 0.95% of 340,000 active; activity change, % (tested at about 1.8 µM);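 active = maximum activity change below -70%; inconclusive = maximum activity change from -70% to -50%; inactive = maximum activity change above -50%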;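 note: thallium influx rate constant from kinetic fluorescence after stimulation buffer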
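Virally transduced U2OS (3.1 isoform, 4 h infection in dark at RT) → overnight 37 C → FluxOr + Red40 in HBSS/HEPES, 45 min → stimulation buffer, 2 min kinetic read → rate constant vs DMSO controls.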
Luc counter = Kinase-Glo luciferase inhibition (counter-screen); Q27757; Kinase-Glo luciferase, ATP luminescence, 8 min; Potency, µM (doses to about 38.3 µM), usual class: inhibitors; 0.28% of 200,000 active; AID 1379; active = well fitted inhibition curve with a large enough effect; inconclusive = small, poorly fitted or top-dose-only effect; note: nearly all actives have a fitted effect of over 60% in size
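Light output from Kinase-Glo luciferase with luciferin and 10 uM ATP in 50 mM imidazole pH 7.2, KCl, MgCl2, Tween 20, BSA; compound pin-delivered, 8-min ambient incubation, then luminescence read.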
A number is an active result; n = inactive; u = inconclusive; x = no result given; [ ] = remark or other dose.

SMILES	hERG WT inh	KCNH2 3.1 block	Luc counter
CN(C)CCCSc1nc2ccccc2s1	n	n	n
N=c1c2c(-c3ccccc3)c(-c3ccccc3)n(Cc3ccco3)c2ncn1Cc1ccccc1	n	n	n
OCCN1CCN(CC(O)C(F)(F)F)CC1 (configuration not stated)	n	n	n
CN(CC1CCN(CCc2cccc(C(F)(F)F)c2)CC1)C(=O)c1ccccc1	n	n	x
CN1CCNC(=O)C1CC(=O)O (configuration not stated)	n	n	n
CSCCC(NC(=O)c1ccccc1Cl)C(=O)OCC(=O)N1CCCC1=O (configuration not stated)	n	n	x
COc1ccc(Nc2c(-c3ccc(OC)cc3)nc3cnccn23)cc1	n	n	n
O=C(CSc1nc2ccccc2c(=O)n1CCCN1CCOCC1)Nc1ccc(F)c(Cl)c1	n	n	x
COC(=O)c1ccc(CNC(=O)c2ccc(OCC(=O)N3CCOCC3)c(OC)c2)cc1	-152	-193	x
C(=N\Nc1nc(-c2cccnc2)nc2ccccc12)/c1ccccc1	n	n	x
O=C(CSc1ccccc1)N1CCN(S(=O)(=O)c2ccccc2)CC1	n	x	x
O=C(CNc1cccc2ccccc12)N/N=C/c1ccc([N+](=O)[O-])cc1	n	x	n
O=C(CCNS(=O)(=O)c1ccccc1C(F)(F)F)NC1CCCCCC1	n	n	x
O=C(NCCN1CCN(c2ccccc2)CC1)c1cccn2c(=O)c3ccccc3nc12	n	n	x
COc1ccc(S(=O)(=O)N(CC(=O)N2CCOCC2)c2ccc(F)cc2)cc1OC	n	n	x
COc1ccc(Nc2cnn(-c3nc4ccccc4s3)c(=O)c2Cl)cc1	n	n	u
CN(CC1CCN(CCc2cccc(C(F)(F)F)c2)CC1)C(=O)c1ccc(F)cc1	u	-79	x
Oc1ccc(/C=N/NC(=S)Nc2cccnc2)c(O)c1O	n	n	x
Cc1cccc(-n2ncc3c(NCc4cccnc4)ncnc32)c1	n	-102	x
O=C(Nc1ccccc1N1CCN(C(=O)c2ccccc2)CC1)c1ccc(Cl)cc1	n	n	n
CO[C@H]1C([C@@]2(C)O[C@@H]2CC=C(C)C)[C@]2(CC[C@H]1OC(=O)/C=C/C=C/C=C/C=C/C(=O)O)CO2 (some centres not stated)	x	x	n
O=C(NN=C1CCCC1)c1ccc([N+](=O)[O-])cc1	-222	n	n
Cc1cccc(OCC(=O)OCC(=O)NCC2CCCO2)c1C (configuration not stated)	n	n	x
CCCCCCCNC(=O)C1(CC2CC(c3cccc(Br)c3)=NO2)CCN(C(=O)c2ccccc2)CC1 (configuration not stated)	-70.5	u	x
FC(F)Oc1ccc(NC(=S)NCc2nc3ccccc3[nH]2)cc1	n	-85.1	n
SMILES	hERG WT inh	KCNH2 3.1 block	Luc counter
O=C(O)CC/C(=N\NC(=O)c1ccccc1)c1cccs1	n	n	n
COc1ccc(CNC(=O)C2CCN(C(=O)c3cccc(Cl)c3)CC2)cc1	n	n	x
C=CCc1ccc(OCC(O)CN2CCN(Cc3ccc(Cl)cc3)CC2)c(OC)c1 (configuration not stated)	n	-83	n
CCN(CC)c1ccc(NC(=O)CN2CCN(CC(=O)Nc3ccc(F)cc3)CC2)cc1	-75	-101	n
COc1ccc(C[C@H]2CN3C(=NC[C@@H]3Cc3ccccc3)N2CCNC(=O)CCC2CCCCC2)cc1	-145	u	x
CC(=O)c1ccc(N2CCN(c3ccnc4cc(Cl)ccc34)CC2)cc1	n	-91	x
CC(C)c1ccc(/C=C2\SC(=S)N(CCC(=O)NCCCn3ccnc3)C2=O)cc1	n	-77	x
Cc1ccc(NC(=O)CNNC(=O)c2cccc([N+](=O)[O-])c2)cc1[N+](=O)[O-]	n	n	x
COC(=O)c1c(O)cc(C(C)(C)C)n(-c2ccc(F)cc2)c1=O	-115.8	-215.6	n
CN1CCn2cnc(C(=O)NCc3ccccc3)c2C1=O	n	n	x
COc1ccc(C(CCNCc2ccc(N(C)C)cc2)c2ccccc2OC)cc1 (configuration not stated)	-99.0	n	x
C[C@@H](CCC(=O)O)C(=O)O	x	x	n[7.66 µM]
CCC(C)NC(=S)N(Cc1cc2cc(C)ccc2n2nnnc12)CC(C)(C)NC(C)C (configuration not stated)	n	n	x
COc1ccc(CCNc2oc(COc3ccccc3)nc2C#N)cc1	n	n	n
CCOC(=O)c1nn(-c2ccccc2)c(=O)cc1SC(C)C	n	-72.0	n
Cc1[nH]n(-c2ccc([N+](=O)[O-])cc2)c(=O)c1C=NCCN1CCN(C(=O)C(C)C)CC1	n	n	10µM
OC(CCc1ccncc1)COc1ccccc1 (configuration not stated)	n	n	x
CCN1CCN(c2oc(COc3ccc(-c4ccccc4)cc3)nc2C#N)CC1	n	-71	x
CC(=O)Nc1ccc(Nc2nc(-c3sc(C)nc3C)cs2)cc1	n	n	x
O=C(Nc1ccccc1N1CCCCC1)c1ccc([N+](=O)[O-])o1	n	n	x
CC(=O)Nc1ccc(SCC(=O)NC(=O)c2ccc(S(=O)(=O)N(C)C)cc2)cc1	-94	n	x
Oc1cccc(C(=S)N2CCCCC2)c1	n	-146	n
COC(=O)C1=C(C)NC(=O)NC1c1c(O)ccc2ccccc12 (configuration not stated)	n	n	x
CCCn1c(N2CCN(Cc3ccc(Cl)cc3)CC2)nc2ccccc21	n	-79.0	n
CCOc1ccc2nc(N(CCN(C)C)C(=O)/C=C/c3cccs3)sc2c1	n	n	x
SMILES	hERG WT inh	KCNH2 3.1 block	Luc counter
COc1cc(NC(=O)COC(=O)CO/N=C(\C)c2ccc3c(c2)OCO3)cc(OC)c1OC	n	n	x
CC(=O)Oc1cccc2c1C(=O)C1CC=CC(OC(C)=O)C1C2=O (configuration not stated)	n	n	x
Cc1cc(F)ccc1S(=O)(=O)N1CCCOC1CNC(=O)C(=O)NCc1cccnc1 (configuration not stated)	n	n	x
Cc1[nH]n(-c2ccccc2)c(=O)c1C=Nc1cnc2ccccc2c1	n	n	n
CC(=O)c1csc(-c2cccc(-c3nc4ccc(Cl)cn4c3NC3CCCCC3)c2)c1	n	n	x
OCCN1CCN(C2Cc3cc(Cl)ccc3Sc3ccc(Cl)cc32)CC1 (configuration not stated) (tested in a mixture with another compound)	n	n	n
Cc1cc(NC(=O)CCC(=O)N(c2ccccc2)C(C(=O)NC2CCCC2)c2cccs2)no1 (configuration not stated)	n	-185.7	n
COc1ccccc1N1CCN(CCCC(=O)c2ccc(F)cc2)CC1	n	-70.4	n
COc1ccc(NC(=O)c2ccc(CN3CCN(c4ccccc4)CC3)cc2)cc1	n	u	n
CCN(Cc1nc2cc(Cl)ccc2c(=O)[nH]1)C(=O)c1nn(C)c(=O)c2ccccc12	n	n	x
COc1cc(-c2nc3n(c(=O)c2C#N)CCS3)cc(OC)c1OC	n	n	x
C=CC[C@@H](CC(=O)N[C@H](CO)Cc1ccccc1)C(=O)N[C@H](COC(=O)[C@@H](CC=C)Cc1ccc(F)cc1)C(C)(C)C	n	n	x
